# High-throughput results deposited in PubChem BioAssay by National Center for Advancing Translational Sciences (NCATS).
# IMPase inh: cell-permeable inhibitors of inositol monophosphatase (IMPase) | CHO-M1 cells, IP1 accumulation, HTRF TR-FRET ratio | inhibition (IP1 accumulation), % at 46.1 µM | 120,000 tested, under 10 active | AID 901; active = well fitted curve in the direction sought with a large enough effect in the signal ratio, not every such curve was filed as active; inconclusive = small, poorly fitted or top-dose-only effect, or a change in a side signal; inactive = no such curve, though single readings can be large or run the other way; the % refers to the signal ratio;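 also: cells stimulated with carbachol in lithium chloride buffer; higher means more IMPase inhibition seen as more IP1 and lower FRET ratio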
# Target sequence (P97697 whole entry, looked up): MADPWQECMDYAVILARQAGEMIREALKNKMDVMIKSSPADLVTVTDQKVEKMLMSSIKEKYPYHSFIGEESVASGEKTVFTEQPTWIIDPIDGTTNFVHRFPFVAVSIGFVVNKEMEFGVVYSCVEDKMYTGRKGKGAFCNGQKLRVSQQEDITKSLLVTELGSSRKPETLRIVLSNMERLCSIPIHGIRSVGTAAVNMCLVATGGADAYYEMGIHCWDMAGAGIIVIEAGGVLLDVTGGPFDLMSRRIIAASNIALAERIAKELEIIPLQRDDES
#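 The IP-One HTRF competitive assay in carbachol-stimulated CHO-M1 cells quantifies cellular IP1. Compounds spanned up to 46 uM final, and activity is expressed as AC50 from concentration-response fits of the ratio and donor data.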
# ALDH1A1 inh: ALDH1A1 (human) enzyme inhibition. 220,000 compounds, 7.3% hits. Potency, µM (doses to about 75.3 µM), hits mostly inhibitors. Purified ALDH1A1, NADH fluorescence, propionaldehyde substrate
# HPGD block: HPGD (human) dehydrogenase inhibition | P15428 | purified HPGD, NADH fluorescence kinetic, PGE2 substrate | Potency, µM, most hits filed as inhibitors | 150,000 compounds, 4.3% hits | AID 894
# Target sequence (P15428 whole entry, looked up): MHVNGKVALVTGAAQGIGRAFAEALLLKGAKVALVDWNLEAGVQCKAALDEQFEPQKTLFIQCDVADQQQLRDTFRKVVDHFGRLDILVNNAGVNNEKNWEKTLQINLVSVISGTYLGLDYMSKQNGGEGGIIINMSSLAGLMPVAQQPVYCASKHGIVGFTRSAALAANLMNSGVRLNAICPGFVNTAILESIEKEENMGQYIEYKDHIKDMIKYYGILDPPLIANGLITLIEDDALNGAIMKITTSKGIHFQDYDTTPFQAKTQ
#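 20 nM HPGD preincubated 15 min at room temperature with compound in 50 mM Tris-HCl pH 8, 0.01% Tween 20. Started with 1 mM NAD+ and 30 uM prostaglandin E2; NADH fluorescence (360/450 nm) read 5 times over 30-s intervals, last minus first.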
# Numbers stand for hits; – = inactive; ? = inconclusive; · = no result given; [ ] = remark or other dose. The list is not random: actives were taken first. Their share in the collection is about 9%. Unless noted, calls follow the shape of the dose curve; as a rule, active = well fitted inhibition curve with a large enough effect (not every such curve was filed as active); inconclusive = small, poorly fitted or top-dose-only effect, or another doubt; inactive = no such curve, though single readings can be large or run the other way.
SMILES,IMPase inh,ALDH1A1 inh,HPGD block
CCCCCCCC/C=C\CCCCCCCC(=O)N[C@@H](CO)Cc1ccc(O)cc1,–,–,–
COc1ccccc1C(=O)N/C(=C\c1ccccc1)C(=O)NC(C)C(=O)O (stereo unspecified),·,–,·
CN(C)S(=O)(=O)c1cccc(C(=O)N2CCc3ccccc32)c1,–,–,–
CCn1c(SCC(=O)Nc2ccccc2C(=O)OC)nnc1-c1cccc(C)c1,–,–,–
O=c1[nH]c(SCc2ccccc2)nc2ccsc12,·,–,·
C=CCn1c(C(c2ccccc2)c2ccccc2)n[nH]c1=S,·,–,25.1µM
COc1ccc2c(CC(=O)Nc3nccs3)coc2c1,·,–,·
Cc1ccc2c(c1)N(CC(=O)O)C(=O)CO2,?,–,–
COc1ccc2c(c1)C1CC(C)(NC(=O)C1S(=O)(=O)c1ccc(F)cc1)O2 (stereo unspecified),–,–,·
O=C(/C=C\c1ccccc1)c1ccccc1O,·,–[13.5 µM],·
COc1ccccc1NC(=O)CSc1nnc2c3ccccc3n(C(C)C)c2n1,–,·,·
CC1=CC(c2ccccc2)=Nc2ccc(C)cc2N1,·,?,–
CCOC(=O)COc1c(Cl)cc(C2NC(=S)NC(c3ccccc3)=C2C(C)=O)cc1OC (stereo unspecified),·,?,–
O=C(NC1CCS(=O)(=O)C1)C1C2CC3CC(C2)CC1C3 (stereo unspecified),·,–,·
O=C(O)/C=C(\Oc1ccccc1)C1(O)CCCCC1,·,–,·
Cc1cn2c(nc1=O)OC1C(O)C(COC(=O)c3ccccc3)OC12 (stereo unspecified),–,3.2µM,–
O=C(/C=C/c1cccc([N+](=O)[O-])c1)c1ccccc1,·,–,–
CCOC(=O)c1sc(NC(=O)CSc2nc3c(cc2C#N)CCCCCC3)c(C#N)c1C,–,?,·
COc1ccc(-n2c(SCC(=O)N3CCc4ccccc43)nnc2-c2c[nH]c3ccccc23)cc1,·,?,–
O=[N+]([O-])c1cc2c(cc1[N+](=O)[O-])OCCOCCOCCOCCO2,·,–,·
CCCCCC(=O)N/N=C/c1ccc(N(C)C)cc1,–,?,?
COc1ccc(C(=O)N/N=C2\CCc3ccccc32)cc1OC,·,–,·
CCOc1ccc(S(=O)(=O)NN=C2CCN(C(C)=O)CC2)cc1,·,7.94µM,·
COc1ccc(-c2nnc(SCC(=O)N3CCCCC3)o2)c(OC)c1,–,?,?
Cc1[nH]c(=S)sc1Cc1ccc(F)cc1,·,?,16µM
SMILES,IMPase inh,ALDH1A1 inh,HPGD block
CCc1ccc(S(=O)(=O)Nc2ccc(-c3nc4cccnc4s3)cc2)s1,–,?,?
COc1ccc(CCN2CCCn3c2nc2c3c(=O)n(Cc3ccccc3F)c(=O)n2C)cc1OC,–,3.55µM,?
CCOC(=O)c1cc(C(O)(C(F)(F)F)C(F)(F)F)c(/N=C/N(C)C)o1,–,–,–
CCOC(=O)c1cc(-c2ccccc2)sc1NC(=O)C(C)OC(=O)c1cccnc1Cl (stereo unspecified),·,–,–
C#CCOCCOCCOCCNc1nc(N2CCN(C(=O)[C@H](CCCCN)n3cc([C@@H](N)CC(C)C)nn3)CC2)nc(N2CCN(C(=O)[C@H](Cc3ccc(O)cc3)n3cc([C@@H](N)CC(C)C)nn3)CC2)n1,·,–,·
Cc1ccc(SCc2[nH]nc3c2C2(C(=O)Nc4ccc([N+](=O)[O-])cc42)C(C#N)=C(N)O3)cc1 (stereo unspecified),?,12.6µM,–
NC(=O)c1ccccc1NC(=O)Nc1cccc(Cl)c1,?,–,–
COc1ccc(-n2nnnc2Sc2ccc(S(=O)(=O)N3CCOCC3)cn2)cc1,–,2.8µM,7.1µM
COc1ccccc1CNC(=O)COc1ccccc1OC,–,–,–
COc1c(Br)cc(Br)cc1/C=C1/C(=O)N=C(N)N1C,·,–,·
O=C(CCN1C(=O)C2C3C=CC(C3)C2C1=O)N1CCN(c2cccc(Cl)c2)CC1 (stereo unspecified),–,7.94µM,–
COc1ccc(OC)c(C2CC(=O)N3CN(c4ccc(C)c(Cl)c4)CSC3=C2C#N)c1 (stereo unspecified),–,7.9µM,?
C=CCC1CCCC(=O)N2CC[C@H](O)C12 (stereo partly specified),·,–,–
Cc1cccc(C)c1N1CCN(C(=O)N2CCOCC2)CC1,·,11.2µM,·
Cc1ccc(NC(=O)C(OC(=O)c2ccc(C=O)cc2)c2ccccc2)cc1Cl (stereo unspecified),–,–,–
CCn1ncc(CNC(=O)C2(C)CC2(Cl)Cl)c1C (stereo unspecified),·,–,11µM
COc1cccc(/C=N/NC(=O)c2cc(-c3ccc(C)cc3)n[nH]2)c1O,·,–,40µM
CCOC(=O)C1=NN(c2ccccc2)C(=O)/C1=C\c1ccc(N(C)C)cc1,–,1.6µM,13µM
CCN1CCCC1CN(Cc1cc2ccc(C)c(C)c2[nH]c1=O)C(=O)Nc1ccccc1OC (stereo unspecified),–,13µM,–
C(=C\c1nc(N2CCCCCC2)c2ccccc2n1)/c1ccccc1,–,?,·
CC(=O)Nc1ccc(OS(=O)(=O)c2ccc(C(C)(C)C)cc2)cc1,·,13µM,·
O=C(Cc1c[nH]c2ccccc12)NC1(C(=O)NC2CCCC2)CCCCC1,·,–,·
CC(C)Cc1nc2oc3c(N4CCN(C)CC4)ncnc3c2c2c1CCCC2,–,–,–
COCCn1c(SCC(=O)c2c(N)n(C)c(=O)n(C)c2=O)nc2ccccc21,·,–,·
CCOCCCNC(=O)C1CCCN1C(=O)Nc1ccccc1[N+](=O)[O-] (stereo unspecified),·,–,·
SMILES,IMPase inh,ALDH1A1 inh,HPGD block
C/C(=N\NS(=O)(=O)c1ccc([N+](=O)[O-])cc1)c1ccc(NC(=O)c2ccco2)cc1,·,25.1µM,·
O=C(CSc1nc2c(c(=O)[nH]1)CCC2)Nc1cccc(Cl)c1,–,–,14µM
Cc1cccc(C(=O)O/N=C2/CC3CCC2(C)C3(C)C)c1 (stereo unspecified),–,–,–
CCNC(=O)NC(=O)COC(=O)CCc1nc(=O)c2ccccc2n1C,·,–,·
O=C(NNS(=O)(=O)c1ccc(Br)cc1)c1cccs1,·,–,·
CNC(=S)Nc1ccc(OC(F)(F)F)cc1,·,–,·
COC(=O)C1=C(C)N(C)C(=S)NC1c1ccc(OC)cc1OC (stereo unspecified),·,–,·
Cc1oc(C)c2c(=O)ccc3c(c12)OC(N)=C(C#N)C3c1ccccc1Cl (stereo unspecified),–,25.1µM,–
CC(=O)c1cccc(N2Cc3ccccc3C2=NC(=O)CCl)c1,·,3.55µM,·
COc1cc(OC)cc(C(=O)NC(=S)NNC(=O)c2cnccn2)c1,–,40µM,–
Cc1cc(NC(=O)c2noc3c2CCc2ccccc2-3)no1,–,–,–
Cc1ccc(-c2cc(-c3ccccc3C)[nH]n2)c(O)c1,–,–,10µM
O=c1c(/C=N/Nc2ccccc2)c(Sc2nnnn2-c2ccccc2)nc2ccccn12,–,–,–
O=C(CCc1n[nH]c(=O)[nH]c1=O)N1CCCCC1,–,4.5µM,–
CC1(C)CC(N=C=O)CC(C)(CN=C=O)C1 (stereo unspecified),·,?,–
O=C(CSc1ccc(Cl)cc1)NC(=O)NCc1ccco1,·,–,·
COc1ccc(CCNC(=O)CCn2c(SCC#N)nc3ccccc3c2=O)cc1OC,–,20µM,–
O=C(CSc1nc2ccccc2c(=O)[nH]1)c1ccccc1,?,?,13µM
COc1cc(C(=O)Nc2cc(C(F)(F)F)ccc2Cl)cc(OC)c1OC,–,–,–
